Most compounds without a hit are left out; they make up all but 4.5% or so of the library.
ZTA DNA inh: counter-screen for EBNA-1 inhibitors: inhibitors of Epstein-Barr virus ZTA; P03206; 320,000 tested, 0.15% active; ZTA-DNA binding, fluorescence polarization; AID 2234; inhibition, % at 11 µM; in the data active = inhibition above about 33%
TPT1 inhibitor: Candida albicans TPT1 enzyme inhibitors, primary screen, biochemical, fluorescence polarization; recombinant caTPT1, FP RNA substrate dephosphorylation; inhibition, % at 5 µM; 300,000 tested, 0.81% active; AID 1962, 2009;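 active = inhibition above the mean of all tested compounds plus 3 SD, set per screening campaign, cut at about 24% in these data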
EBNA-1 inh: EBNA-1 DNA-binding inhibitors, primary screen, biochemical, fluorescence polarization; 300,000 tested, 0.34% active; inhibition, % at 14.8 µM; in the data active = inhibition above about 28%
dFosB activator: activators of delta FosB homodimer, primary screen, biochemical, fluorescence polarization, TAMRA-CDK5 oligo, single point; Protein FosB (Mus musculus), P13346; purified delta FosB; percent of positive-control signal above neutral wells; activation, % at 25 µM; 340,000 tested, 0.99% active;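 active = mean activation above about 17%, with every replicate also reaching it, limit read from the data, passing the limit was not always enough; inconclusive = only one of the two conditions met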
GRIN3A LBD mod: binders of NR3A ligand-binding domain, primary screen, biophysical, differential scanning fluorimetry, uHTS; Glutamate receptor ionotropic, NMDA 3A (GRIN3A) ligand-binding domain; NR3A LBD differential scanning fluorimetry, Tm shift; 0% = protein alone, 100% = glycine-bound protein; Tm shift relative to glycine control, % at 25 µM; 340,000 tested, 2.5% active; AID 1259313, 2017;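 active = melting temperature shift of at least 10% of the positive control shift, at one fixed dose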
Rpn11 block: Rpn11 (PSMD14) deubiquitinase inhibitors, primary screen, biochemical, fluorescence polarization, uHTS; 26S proteasome non-ATPase regulatory subunit 14 (Homo sapiens), O00487; human 26S proteasome, Ub4-pepOG fluorescence polarization; 20S core pre-blocked with epoxomicin; inhibition, % at 20 µM; 360,000 tested, 0.59% active; AID 588493, 2011;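 active = inhibition at 20 µM, scaled to each plate's controls, above about 33%, limit read from the data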
Rpn11 confirm: Rpn11 (PSMD14) deubiquitinase inhibitors, confirmation, biochemical, fluorescence polarization, single concentration; purified human 26S proteasome, Ub4-pepOG fluorescence polarization; proteasome pretreated with epoxomicin; inhibition, % at 20 µM; shares compounds with Rpn11 block; AID 602318, 2012; 1,900 tested, 29% active
MMP-2 inh: MMP-2 enzyme inhibition, confirmation, counter-screen for RPN11 inhibitor project, biochemical, fluorescence, single concentration; 1,900 tested, 4% active; shares compounds with Rpn11 block; recombinant MMP-2, FRET peptide cleavage fluorescence; inhibition, % at 20 µM; AID 602330, 2012;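 note: human MMP-2 activated beforehand with APMA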
Thrombin inh: bovine thrombin protease inhibition, confirmation, counter-screen for Rpn11 inhibitor project, biochemical, fluorescence polarization, single concentration | AID 602333, 2012 | shares compounds with Rpn11 block | 1,900 tested, 13% active | inhibition, % at 20 µM | bovine thrombin cleavage of Ub4-pepOG;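 active = mean inhibition at least 40% at 20 µM, or signal 3 deviations below plate average, so some actives read negative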
A number is an active result; . = inactive; ? = inconclusive; / = not tested or not shown. Cut-off read from the data, not from the text of the source, unless noted: active = inhibition above about 40%; inactive = the rest.

SMILES | ZTA DNA inh | TPT1 inhibitor | EBNA-1 inh | dFosB activator | GRIN3A LBD mod | Rpn11 block | Rpn11 confirm | MMP-2 inh | Thrombin inh
O=C(NCc1cc(Cl)cc(Cl)c1)c1ccc2nc(COCCO)[nH]c2c1 | / | / | / | / | / | . | / | / | /
CC1(C)Cc2c(C#N)c(SCCC#N)nc(N3CCOCC3)c2CS1 | . | . | . | . | . | 67 | . | . | .
COc1ccc(COc2ccsc2C(=O)Nc2ccc(Cl)c(Cl)c2)cc1 | . | . | . | . | . | 44 | . | . | .
CCOC(=O)c1sc2c(c1C)c(=O)n(Cc1ccccc1)c(=O)n2CCN(C)C | . | . | . | . | . | . | / | / | /
COc1cc(/C=C2/SC(=Nc3ccc(O)cc3)NC2=O)cc(OC)c1O | . | . | . | . | 11 | 59 | . | . | .
CCOc1ccc(C2NC(=O)C(C#N)=C(S)N2c2ccc(C)cc2)cc1OC (stereo unspecified) | . | . | . | . | . | 70 | . | . | .
O=C(Cn1cnc2ccccc2c1=O)NCCCN1CCCC1=O | . | / | / | . | . | . | / | / | /
CCOC(=O)/C(C#N)=N/Nc1ccccc1OC | . | . | . | . | . | 40 | . | . | .
Cc1ccc(-n2nc3c(N4CCC(C(=O)N5CCN(C)CC5)CC4)nnc(C)c3c2C)cc1 | . | . | . | . | . | 41.0 | . | . | .
COc1ccc2[nH]cc(CCNC(=O)c3ccccc3Cl)c2c1 | . | . | . | . | . | 58.8 | . | . | .
CN(C)C(=O)CCc1ccc2c3c([nH]c2c1)[C@]1(CCc2ccccc2)[C@@H](C(=O)N2CCCCC2)C[C@H](CC(=O)NCCCn2ccnc2)C(=O)N1CC3 | / | / | / | . | . | . | / | / | /
O=[N+]([O-])c1ccc(CSCc2ccc([N+](=O)[O-])cc2)cc1 | / | / | / | . | . | . | / | / | /
CCc1cc(CNC(=O)C2CCC(=O)N(CCc3ccc(OC)cc3)C2)on1 (stereo unspecified) | . | . | . | . | . | 85 | . | . | .
O=C(CN1CCN(c2nc(-c3ccc(Cl)cc3)cs2)CC1)NCc1ccco1 | . | . | . | . | . | 51.4 | 43.8 | 77.7 | .
Cc1csc(NC(=O)c2cc3c(s2)CCCC3)n1 | . | . | . | . | . | . | / | / | /
Cc1nn(-c2cc(N3CCCCCC3)ccc2[N+](=O)[O-])c(=O)c2ccccc12 | . | . | . | . | . | . | / | / | /
COc1ccc2c(Cl)c(C(=O)N/N=C/c3c(C)[nH]c4ccccc34)sc2c1 | . | . | . | . | 32 | 72 | 99 | . | 53
NC1=NC(=O)CC(C(=O)Nc2cccc3ccccc23)S1 (stereo unspecified) | . | . | . | . | . | . | / | / | /
CC(=O)n1cc([C@H]2C=C(C(=O)Nc3ccccc3)O[C@@H](OCc3ccc(CO)cc3)C2)c2ccccc21 | . | . | . | . | . | 42 | 44 | . | .
Cc1[nH]c2ccccc2c1/C=N/NC(=O)c1ccccc1 | . | . | . | . | . | . | / | / | /
CC1=NN(c2ccccc2)C(=O)C1C=Nc1ccccc1O (stereo unspecified) | . | . | . | . | . | . | / | / | /

Bioassay records from PubChem.
